Experimental findings from the supplement of paper PMC10849652 are described below.

The full data set covers some 7,900 targets. This sample favours those with a hit. About 0.6% of all pairs of compound and target were hits.

Chain of UniProt Q92615 (Q92615 whole entry, looked up): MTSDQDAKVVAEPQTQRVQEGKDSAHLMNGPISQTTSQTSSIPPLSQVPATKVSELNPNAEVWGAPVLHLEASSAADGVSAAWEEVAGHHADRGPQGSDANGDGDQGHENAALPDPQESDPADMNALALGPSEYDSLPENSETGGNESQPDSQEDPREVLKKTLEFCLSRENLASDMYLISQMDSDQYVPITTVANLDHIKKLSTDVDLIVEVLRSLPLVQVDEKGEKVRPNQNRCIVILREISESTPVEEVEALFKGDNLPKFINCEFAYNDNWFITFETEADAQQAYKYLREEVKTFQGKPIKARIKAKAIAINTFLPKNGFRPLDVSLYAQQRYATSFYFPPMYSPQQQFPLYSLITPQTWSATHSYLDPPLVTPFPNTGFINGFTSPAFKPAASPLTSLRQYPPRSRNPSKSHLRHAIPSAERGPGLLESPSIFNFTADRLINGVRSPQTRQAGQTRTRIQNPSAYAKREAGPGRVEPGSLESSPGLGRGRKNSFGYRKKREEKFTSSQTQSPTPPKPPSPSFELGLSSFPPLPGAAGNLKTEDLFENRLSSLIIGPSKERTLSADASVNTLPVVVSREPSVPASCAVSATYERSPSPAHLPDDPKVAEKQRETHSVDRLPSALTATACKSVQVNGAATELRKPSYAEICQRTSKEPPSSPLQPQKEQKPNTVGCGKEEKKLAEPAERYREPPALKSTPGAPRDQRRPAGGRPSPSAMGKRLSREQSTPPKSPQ
Chain of UniProt Q9BU23 (Q9BU23 whole entry, looked up): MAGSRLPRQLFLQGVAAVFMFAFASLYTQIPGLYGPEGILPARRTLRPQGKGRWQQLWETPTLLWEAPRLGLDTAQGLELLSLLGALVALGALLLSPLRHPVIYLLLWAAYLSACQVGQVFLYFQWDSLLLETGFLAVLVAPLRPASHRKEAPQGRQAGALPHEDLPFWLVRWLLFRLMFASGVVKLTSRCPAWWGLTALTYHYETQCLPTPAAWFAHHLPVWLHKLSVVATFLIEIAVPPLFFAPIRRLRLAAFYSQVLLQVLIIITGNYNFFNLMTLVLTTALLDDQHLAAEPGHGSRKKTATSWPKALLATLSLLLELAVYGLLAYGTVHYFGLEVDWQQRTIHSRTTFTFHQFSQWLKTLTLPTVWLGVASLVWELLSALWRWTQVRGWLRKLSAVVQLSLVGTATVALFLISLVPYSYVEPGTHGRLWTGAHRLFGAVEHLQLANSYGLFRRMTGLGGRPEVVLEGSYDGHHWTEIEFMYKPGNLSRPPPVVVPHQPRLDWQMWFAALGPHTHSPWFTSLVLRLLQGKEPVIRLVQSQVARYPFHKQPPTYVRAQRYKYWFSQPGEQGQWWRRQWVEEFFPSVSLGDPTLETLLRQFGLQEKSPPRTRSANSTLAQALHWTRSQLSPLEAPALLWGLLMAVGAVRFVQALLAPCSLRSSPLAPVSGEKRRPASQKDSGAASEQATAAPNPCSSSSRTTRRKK
Chain of UniProt O15243 (O15243 whole entry, looked up): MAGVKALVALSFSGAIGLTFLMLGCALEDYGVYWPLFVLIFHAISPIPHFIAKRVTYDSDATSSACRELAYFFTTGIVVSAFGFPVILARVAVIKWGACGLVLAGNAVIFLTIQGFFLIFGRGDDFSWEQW
Chain of UniProt Q8IYU8 (Q8IYU8 whole entry, looked up): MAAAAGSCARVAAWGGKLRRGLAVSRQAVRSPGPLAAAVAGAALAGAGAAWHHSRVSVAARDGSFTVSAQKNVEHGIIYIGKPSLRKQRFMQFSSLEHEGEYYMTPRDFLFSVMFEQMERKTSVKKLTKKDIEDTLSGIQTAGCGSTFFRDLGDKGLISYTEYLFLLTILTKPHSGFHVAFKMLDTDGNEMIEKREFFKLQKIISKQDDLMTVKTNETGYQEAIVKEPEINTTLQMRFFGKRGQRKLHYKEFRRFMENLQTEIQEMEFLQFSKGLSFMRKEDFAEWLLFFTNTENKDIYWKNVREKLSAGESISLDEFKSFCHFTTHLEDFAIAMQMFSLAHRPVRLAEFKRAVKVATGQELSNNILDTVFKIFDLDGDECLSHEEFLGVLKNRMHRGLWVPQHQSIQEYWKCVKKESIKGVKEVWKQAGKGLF
Chain of UniProt Q86X29 (Q86X29 whole entry, looked up): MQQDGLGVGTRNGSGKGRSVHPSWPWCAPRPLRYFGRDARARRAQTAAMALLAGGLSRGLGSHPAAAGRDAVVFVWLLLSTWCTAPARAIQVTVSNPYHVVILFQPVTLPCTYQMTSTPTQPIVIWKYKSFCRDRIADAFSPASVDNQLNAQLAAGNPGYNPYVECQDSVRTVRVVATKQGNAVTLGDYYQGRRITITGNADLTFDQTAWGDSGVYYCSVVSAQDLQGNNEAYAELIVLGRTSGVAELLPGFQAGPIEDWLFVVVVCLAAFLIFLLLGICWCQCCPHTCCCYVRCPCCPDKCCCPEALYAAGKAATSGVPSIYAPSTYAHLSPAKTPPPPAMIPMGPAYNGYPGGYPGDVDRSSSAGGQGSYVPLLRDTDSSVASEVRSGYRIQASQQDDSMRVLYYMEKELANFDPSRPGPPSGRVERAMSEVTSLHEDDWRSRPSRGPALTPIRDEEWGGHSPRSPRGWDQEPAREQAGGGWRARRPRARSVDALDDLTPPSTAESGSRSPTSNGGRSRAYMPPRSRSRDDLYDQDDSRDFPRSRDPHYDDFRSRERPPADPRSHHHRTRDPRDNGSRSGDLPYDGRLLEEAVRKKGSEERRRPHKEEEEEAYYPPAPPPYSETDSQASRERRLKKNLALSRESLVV
Chain of UniProt Q96EK5 (Q96EK5 whole entry, looked up): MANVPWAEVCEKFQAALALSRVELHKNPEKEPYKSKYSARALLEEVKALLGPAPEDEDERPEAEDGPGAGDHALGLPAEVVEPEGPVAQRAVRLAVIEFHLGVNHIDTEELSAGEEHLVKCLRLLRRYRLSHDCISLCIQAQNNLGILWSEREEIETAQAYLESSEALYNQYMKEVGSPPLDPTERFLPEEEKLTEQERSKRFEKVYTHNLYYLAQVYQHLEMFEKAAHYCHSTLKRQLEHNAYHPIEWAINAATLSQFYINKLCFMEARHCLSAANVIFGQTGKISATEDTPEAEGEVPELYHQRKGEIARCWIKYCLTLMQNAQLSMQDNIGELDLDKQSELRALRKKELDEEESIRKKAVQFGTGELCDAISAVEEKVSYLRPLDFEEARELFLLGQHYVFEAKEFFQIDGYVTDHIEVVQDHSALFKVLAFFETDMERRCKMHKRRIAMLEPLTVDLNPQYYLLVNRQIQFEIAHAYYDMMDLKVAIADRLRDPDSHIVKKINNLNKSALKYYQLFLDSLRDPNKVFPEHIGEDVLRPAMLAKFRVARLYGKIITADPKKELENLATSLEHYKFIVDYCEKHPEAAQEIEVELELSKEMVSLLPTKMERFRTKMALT
Chain of UniProt O14733 (O14733 whole entry, looked up): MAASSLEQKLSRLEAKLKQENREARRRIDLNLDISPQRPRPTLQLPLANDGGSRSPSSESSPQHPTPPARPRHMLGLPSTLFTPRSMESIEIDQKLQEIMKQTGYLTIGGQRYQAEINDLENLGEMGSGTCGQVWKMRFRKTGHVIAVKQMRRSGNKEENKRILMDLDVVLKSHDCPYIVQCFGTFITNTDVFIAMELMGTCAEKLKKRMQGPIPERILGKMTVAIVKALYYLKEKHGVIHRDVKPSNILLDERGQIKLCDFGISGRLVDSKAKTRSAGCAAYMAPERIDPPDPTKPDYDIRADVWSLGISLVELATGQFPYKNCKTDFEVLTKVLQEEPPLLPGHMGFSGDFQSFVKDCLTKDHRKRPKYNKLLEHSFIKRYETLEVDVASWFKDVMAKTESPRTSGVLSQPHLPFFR
Chain of UniProt O15066 (O15066 whole entry, looked up): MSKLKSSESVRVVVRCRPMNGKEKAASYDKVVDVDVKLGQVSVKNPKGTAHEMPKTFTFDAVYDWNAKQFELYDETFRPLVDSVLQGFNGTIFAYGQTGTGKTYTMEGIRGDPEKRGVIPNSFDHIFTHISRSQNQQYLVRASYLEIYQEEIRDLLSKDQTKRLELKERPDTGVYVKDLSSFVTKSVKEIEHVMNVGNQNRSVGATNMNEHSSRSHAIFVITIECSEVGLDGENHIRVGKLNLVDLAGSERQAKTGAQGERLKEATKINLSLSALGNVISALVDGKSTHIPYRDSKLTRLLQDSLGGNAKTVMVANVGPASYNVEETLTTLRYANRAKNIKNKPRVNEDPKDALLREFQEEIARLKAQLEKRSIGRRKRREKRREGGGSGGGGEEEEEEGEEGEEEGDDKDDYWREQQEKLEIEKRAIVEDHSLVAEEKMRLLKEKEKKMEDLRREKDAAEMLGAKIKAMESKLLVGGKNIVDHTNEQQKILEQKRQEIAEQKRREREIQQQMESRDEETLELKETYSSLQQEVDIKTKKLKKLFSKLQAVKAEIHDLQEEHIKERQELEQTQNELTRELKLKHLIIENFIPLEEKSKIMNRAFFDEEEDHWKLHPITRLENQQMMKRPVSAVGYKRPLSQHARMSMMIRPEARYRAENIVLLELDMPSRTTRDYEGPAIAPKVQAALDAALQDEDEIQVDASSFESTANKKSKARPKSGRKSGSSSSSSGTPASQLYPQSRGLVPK
Chain of UniProt Q9BRT3 (Q9BRT3 whole entry, looked up): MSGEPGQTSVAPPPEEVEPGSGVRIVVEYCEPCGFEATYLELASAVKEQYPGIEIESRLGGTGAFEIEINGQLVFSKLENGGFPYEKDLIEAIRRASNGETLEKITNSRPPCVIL
Chain of UniProt P43361 (P43361 whole entry, looked up): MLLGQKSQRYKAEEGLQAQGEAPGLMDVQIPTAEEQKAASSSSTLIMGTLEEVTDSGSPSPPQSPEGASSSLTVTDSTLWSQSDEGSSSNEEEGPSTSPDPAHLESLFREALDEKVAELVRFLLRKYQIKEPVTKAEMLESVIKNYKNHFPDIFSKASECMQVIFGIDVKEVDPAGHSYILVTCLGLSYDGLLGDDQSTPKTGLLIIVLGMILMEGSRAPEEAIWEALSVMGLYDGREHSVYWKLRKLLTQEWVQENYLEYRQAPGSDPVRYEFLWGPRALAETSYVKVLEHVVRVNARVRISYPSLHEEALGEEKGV

Compound in the assay: c1cn2cc(-c3ccc4cn[nH]c4c3)nc(Nc3ccc(N4CCOCC4)cc3)c2n1 [entospletinib]
The experiment in a line: log2 fold change, soluble protein after heating vs DMSO (PISA); higher = thermal stabilisation; K562 cells, 10 uM, 30 min; active = over 0.2 and 3.5 SD of the protein, either way, in both replicates (recomputed). The method, boiled down:
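Values are thermal stability changes relative to control samples and are taken from duplicates. They are stated as log2 fold changes. Before quantification by TMTpro 16plex LC-MS/MS with equalised channel sums, K562 cells at 2×10^6 cells/mL were treated with 10 μM compound for 30 min, heated in aliquots for 3 min across 48°C-58°C, pooled, extracted in PBS with 0.5% NP-40 at 4°C, and centrifuged at 21,000xg for 90 min to give the soluble supernatant.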
For the target ILF3 (UniProt Q12906), the log2 fold change was -0.086 (inactive).
For KIF11 (UniProt P52732), the log2 fold change is 0.058 (inactive).
For the target ILK (UniProt Q13418), the log2 fold change is 0.074 (inactive).
In the case of MIEF1 (UniProt Q9NQG6) it was 0.032 (inactive).
In the case of MAP2K1 (UniProt Q02750) it was -0.026 (inactive).
In the case of MGST3 (UniProt O14880) it was 0.054 (inactive).
In the case of MAP1LC3B2 (UniProt A6NCE7), the log2 fold change was -0.001 (inactive).
In the case of KDM3B (UniProt Q7LBC6) it was -0.027 (inactive); in that of MIA2 (UniProt Q96PC5), -0.012 (inactive); in that of MCCC2 (UniProt Q9HCC0), -0.002 (inactive).
Under IGFBP2 (UniProt P18065) stands 0.092 (inactive); under LARP4B (UniProt Q92615), 0.063 (inactive); under ITIH4 (UniProt Q14624), 0.124 (inactive).
On to MIEN1 (UniProt Q9BRT3), for which the log2 fold change is -0.01 (inactive).
For the target LMF2 (UniProt Q9BU23), the log2 fold change is -0.019 (inactive).
In the case of INTS7 (UniProt Q9NVH2), the log2 fold change is -0.005 (inactive).
For the target IRAK4 (UniProt Q9NWZ3), the log2 fold change is 0.096 (inactive).
In the case of KIFBP (UniProt Q96EK5) it was -0.098 (inactive).
Under MAP4K4 isoform 3 (UniProt O95819) stands -0.019 (inactive).
Under MAP2K7 isoform 4 (UniProt O14733) stands -0.009 (inactive); under ILKAP (UniProt Q9H0C8), -0.012 (inactive).
Turning to MED8 isoform 2 (UniProt Q96G25), the log2 fold change is 0.034 (inactive).
LSR (UniProt Q86X29): the log2 fold change was -0.006 (inactive).
Under IK (UniProt Q13123) stands 0.015 (inactive); under MAGEA8 (UniProt P43361), 0.125 (inactive); under KIF3B (UniProt O15066), 0.23 (inactive).
Under KHDC4 (UniProt Q7Z7F0) stands -0.051 (inactive); under LDAH isoform 2 (UniProt Q9H6V9), 0.016 (inactive); under LEPROT (UniProt O15243), 0.029 (inactive).
In the case of MELK (UniProt Q14680) it was 0.025 (inactive); in that of MICU2 (UniProt Q8IYU8), 0.019 (inactive).
For the target ITPRIP (UniProt Q8IWB1), the log2 fold change was -0.005 (inactive).
On to MAP3K4 isoform 2 (UniProt Q9Y6R4), for which the log2 fold change was 0.02 (inactive).
